# A selection: hits, their analogues and other compounds. The true share with any hit is near 8.8%.
# KB-3-1 cytotox: kills parental KB-3-1 adenocarcinoma cells | KB-3-1 viability, CellTiter-Glo ATP luminescence, 72 h | Potency, µM (series often up to 46.1 µM), usual class: cytotoxic | actives 1.4% (n = 400,000); note: potency is the fitted concentration of half-maximal effect; nearly all actives have a fitted effect of over 60% in size
#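 KB-3-1 cells, DMEM (no phenol red) + 10% FBS; compound by pin transfer, 72 h, 37 °C. Readout: CellTiter-Glo luminescence after 10 min. Data normalized, curve-fitted.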
# HT1080-NT tox: kills 2HG-producing HT-1080-NT fibrosarcoma cells. actives 1.6% (n = 360,000). HT-1080-NT fibrosarcoma viability, CellTiter-Glo ATP luminescence, 48 h. AID 686970. Potency, µM (series often up to 46.1 µM), for inactives: at the top dose activity, negative = less viability, actives largely listed as cytotoxic;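 note: NT is the 2HG producing partner of a matched IDH1 knockdown line; potency is the fitted concentration of half-maximal effect; 0% = DMSO-treated cells and -100% = media-only wells without cells; nearly all actives have a fitted effect of over 55% in size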
#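 A 48-hour cytotoxicity screen used HT-1080-NT cells plated 2 hours before compound delivery. ATP-based CellTiter-Glo luminescence measured viability, normalized to DMSO and no-cell controls.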
# KB-V1 MDR tox: kills drug-selected multidrug resistant KB-V1 cells; KB-V1 MDR cells viability, CellTiter-Glo, 72 h; Potency, µM (titrated, usually from 46.1 µM), usual class: cytotoxic; actives 3.4% (n = 400,000); AID 1347076; note: potency is the fitted concentration of half-maximal effect; nearly all actives have a fitted effect of over 60% in size
#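 Cytotoxicity toward P-gp-expressing KB-V1 cells was determined as loss of CellTiter-Glo luminescence after 72 h at 37 degrees C. Compounds were tested in quantitative HTS format across a concentration range, with curves fitted to normalized data.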
# IL-1B inflam inh: blocks inflammasome-driven IL-1 beta release. THP-1 LPS/ATP IL-1B secretion, AlphaLISA, 16 h; stronger effect = lower value. activity change, % at 57.5 µM. AID 743279. actives 4.7% (n = 360,000); in the data active = activity change below about -50%; inconclusive = mostly about -30% to -49%
#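 Secreted IL-1B measured by AlphaLISA bead assay after 16 h compound exposure of THP-1 cells; compounds (final up to 57.5 uM) added 1 h before LPS (250 ng/mL) and ATP (1.25 mM) stimulation; lower signal means less secretion.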
# HT1080 IDH1KD tx: HT-1080 IDH1 knockdown cell toxicity (counter line); HT-1080 IDH1 knockdown viability, ATP luminescence, 48 h; Potency, µM (series often up to 46.1 µM), without a hit: at the top dose activity, negative = toxicity, hits mostly cytotoxic; actives 2% (n = 360,000);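 note: potency is the fitted concentration of half-maximal effect; 0% = DMSO wells and -100% = cell-free medium wells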
#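 In this qHTS, HT-1080 cells depleted of IDH1 are exposed for 48 h at 37 °C to compound titrations. Toxicity is scored from CellTiter-Glo luminescence, with DMSO as full viability and medium alone as none.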
# Active calls of the source: *; i = inactive; ? = inconclusive; . = no result shown; [ ] = dose if it differs, or a comment. Unless noted, calls come from the whole dose curve; as a rule, active = well fitted curve in the direction sought with a large enough effect; inconclusive = small, poorly fitted or top-dose-only effect, or another doubt; inactive = no such curve, though single readings can be large; an effect the other way counts as inactive or inconclusive. Unless noted, % is set by controls: 0 for no effect and ±100 for the full control effect.
SMILES,KB-3-1 cytotox,HT1080-NT tox,KB-V1 MDR tox,IL-1B inflam inh,HT1080 IDH1KD tx
CCn1c(=O)cc(SCC(=O)N(C)Cc2ccccc2)c2ccccc21,i,-1.0%,4.61µM*,?,-6.4%
Cc1noc(C(=O)N2CC3(C)CC2CC(C)(C)C3)c1Cl (stereo not drawn),i,-0.5%,i,52.1,-1.3%
COc1cc(C2C3=C(CC(C)(C)CC3=O)NC3=C2C(=O)c2ccccc23)ccc1O (stereo not drawn),i,-23.8%,i,5.1,-22.0%
CSc1ccc(CCNC(=O)c2c(C)nn(-c3ccc(F)cc3)c2-n2cccc2)cc1,3.26µM*,.,5.8µM*,.,.
CCC(C)c1ccccc1NC(=O)CN(C)CCOc1ccc(Cl)cc1 (stereo not drawn),i,?,i,-77.5*,?
COC(=O)c1c(NC(=O)c2nc3ccccc3s2)sc2c1CC(C)(C)NC2(C)C,?,-10.3%,i,-3.6,6.9%
CCn1c2ccccc2c2cc(CN3CCN(Cc4cc(OC)ccc4O)CC3)ccc21,i,?,i,-83.7*,?
Cc1ccc(-n2c(C3CC3c3ccc(Cl)cc3)n[nH]c2=S)cc1 (stereo not drawn),i,?,20.6µM*,63.2,?
Cc1ccc(C(=O)C(C)OC(=O)CNS(=O)(=O)c2ccc(C)cc2)cc1 (stereo not drawn),i,-0.4%,i,7.8,-1.0%
O=C(NNC(=O)c1cc(-c2ccc(Cl)cc2)nc2ccccc12)c1csc(N2CCOCC2)n1,i,-25.2%,i,-15.4,-22.9%
CN1CCc2cc3c(c4c2[C@H]1[C@H](O)c1ccccc1-4)OCO3,i,1.7%,i,-62.0*,-1.7%
C/C(=N\NC(=O)c1cccc2ccccc12)c1ccccn1,?,?,i,-106.6*,?
COc1cc(C(=O)Nc2nnc(CC(C)(C)C)s2)c([N+](=O)[O-])cc1OC,i,-1.0%,20.6µM*,0.0,0.8%
COc1ccc(NC(=O)CSc2nc3ccccc3n2CC(=O)N(C)C2CCCCC2)cc1,i,.,i,.,.
COc1ccc(C2C3=C(CCCC3=O)NC3=C2C(=O)c2ccccc23)cc1 (stereo not drawn),i,-12.0%,i,.,-1.1%
Nc1nc2ncc(C(=O)c3cc(Cl)cc(Cl)c3O)cc2s1,i,-4.4%,i,30.6,0.0%
CC1CCN(C(=O)c2cc(-c3cccc(Cl)c3)on2)CC1,i,.,i,.,.
Cc1sc2ncnc(Nc3ccccc3)c2c1C,i,-9.0%,i,-4.3,4.1%
C=CCNC(=O)c1c2c(nc3ccccc13)-c1ccccc1CC2,i,-6.2%,?,-14.1,-6.6%
C/C(=N\NC(N)=O)c1cccc(Cl)c1,i,0.5%,?,-6.9,-2.0%
CC1CCC(NC(=O)c2ccc(CS(=O)(=O)c3cccc(C(F)(F)F)c3)o2)CC1 (stereo not drawn),i,.,i,.,.
COc1ccc2[nH]c(CN3CCC(CO)(CCOc4ccccc4)CC3)c(C)c2c1,i,14.6µM*,?,-202.2*,23.1µM*
Cc1c(C#N)c(N)nc(Cl)c1C#N,i,?,i,-167.8*,?
O=C(COc1ccc(-c2ccccc2)cc1)N1CCN(C(=O)c2cccs2)CC1,i,-11.2%,?,-14.0,-22.2%
CC(=O)c1cccc(NC(=O)CSc2ccc(-c3ccc4c(c3)OCO4)nn2)c1,i,-3.5%,?,13.5,11.4%
SMILES,KB-3-1 cytotox,HT1080-NT tox,KB-V1 MDR tox,IL-1B inflam inh,HT1080 IDH1KD tx
COc1cc2[nH]c3c(=O)n4c(nc3c2cc1OC)SCCC4,?,7.31µM*,?,-61.3*,7.31µM*
CCOC(=O)c1c(C)n(CC(O)CN(C)C)c2cc(Br)c(OC)cc12 (stereo not drawn),i,-0.1%,i,-78.7*,-11.7%
C[C@H](c1ccccc1)N1C[C@H](COCc2ccccc2)Oc2cc(N3CC[C@@H](N(C)C)C3)ccc2S1(=O)=O,?,5.6%,i,46.7,7.5%
CCc1cc(C(=O)Nc2ccccc2N2CCOCC2)sc1C,i,7.2%,23.1µM*,-11.7,9.4%
CCOC(=O)C1=C(COC(=O)C2CC(=O)N(c3ccc(C)cc3)C2)NC(=O)NC1C (stereo not drawn),i,17.4%,i,16.2,19.7%
Cc1cccc(C(=O)NC(=S)N2CCN(C)CC2)c1,i,12.6µM*,i,2.2,10µM*
COCCNC(=O)C(c1ccncc1)N(Cc1ccccc1)C(=O)Cn1nnc2ccccc21 (stereo not drawn),i,17.5%,i,-13.0,0.4%
COc1cc(/C=N/N=C(/C(=O)c2ccccc2)c2ccccc2)cc(OC)c1O,i,-2.0%,9.2µM*,?,-24.7%
CNc1cncc(-c2ccc(OCCCN(C)C)nc2)n1,i,12.3%,i,-6.1,0.9%
O=C(C1CCN(S(=O)(=O)N2CCC3(CC2)OCCO3)CC1)N1CCN(Cc2ccccc2)CC1,i,7.8%,i,12.2,2.4%[9.24 µM]
O=C1Nc2ccc3c(c2C1=Cc1cc2c(cc1Br)OCO2)OCO3,5.17µM*,?,?,-13.2,2.2%
CCn1cc(C(=O)N2CCN(c3ccc(OC)cc3)CC2)c(=O)c2cc(S(=O)(=O)N(C)C3CCCCC3)ccc21,i,.,i,.,.
O=c1/c(=C\c2cccnc2)sc2nc3ccccc3n12,i,23.6%,i,19.1,8.2%
Cc1cc(N/N=C/c2ccccc2)nc(NCc2ccccc2)n1,i,-19.9%,13µM*,-4.2,-4.5%
COc1cc(C2=NOC(C(=O)NCc3ccco3)C2)cc(OC)c1OC (stereo not drawn),i,.,2.91µM*,37.5,.
CCN(CC)S(=O)(=O)c1ccc(N/N=C(\C)c2cccnc2)nc1,i,10.0%,i,-50.9*,12.6%
COc1ccc(C(=O)N(C)c2c(C)n(C)n(-c3ccccc3)c2=O)cc1OC,i,-0.6%,i,2.9,-2.4%
CCOc1ccc(Nc2ccnc3cc(Cl)ccc23)cc1,?,?,i,-24.7,?
O=C(NCCc1nc2ccccc2[nH]1)/C(=C/c1ccc2c(c1)OCO2)NC(=O)c1ccccc1Cl,i,0.7%,i,-84.2*,5.9%
COC(=O)c1ccccc1NC(=O)CSc1nnc(-c2cccnc2)n1N,i,13.9%,i,4.3,21.9%
CCOC(=O)c1c(-c2cccs2)csc1NC(C)=O,i,-10.1%,i,-6.0,-13.5%
Cc1[nH]c2ccccc2c1/C=N/Nc1nc(Nc2ccc(F)cc2)nc(N2CCOCC2)n1,i,-4.2%,i,1.4,-0.2%

# High-throughput results from PubChem.
